A short description of experiment [1]: NCI Yeast Anticancer Drug Screen. Data for the rad50 strain (AID 155).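 Note: 0% = growth of vehicle-only cultures of the same strain.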 The settings on record: S. cerevisiae rad50 strain growth inhibition; at 50.0 µM; active compounds read high. In short, it runs like this: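 Readout: growth inhibition relative to vehicle-treated cultures. Compound exposure was carried out in a genetically defined yeast strain deficient in DNA damage repair.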

The nature of experiment [2]: NCI Yeast Anticancer Drug Screen. Data for the mec2-1 strain (AID 157). The settings on record: S. cerevisiae mec2-1 strain, at 50.0 µM, active compounds read high. A digest of the protocol: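 Yeast mec2-1 mutant treated with compound. Readout: growth inhibition vs vehicle controls.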
A short description of experiment [3]: NCI Yeast Anticancer Drug Screen. Data for the sgs1 mgt1 strain (AID 161).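 Note: 0% = growth of cultures given vehicle only.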 As to conditions: S. cerevisiae sgs1 mgt1 strain, at 50.0 µM, active compounds read high. In short, it runs like this: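 Test agents were incubated with a DNA-repair-mutant yeast strain. Growth was then read and compared against vehicle-treated controls.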
Experiment [4] is described as follows: NCI Yeast Anticancer Drug Screen. Data for the cln2 rad14 strain (AID 165).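 Note: 0% = growth equal to vehicle treated cultures.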 As to conditions: S. cerevisiae cln2 rad14 strain, at 50.0 µM, active compounds read high. A digest of the protocol:
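cln2 rad14 yeast strain; compound exposure; growth inhibition read vs vehicle controls.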

Experiment [5] is described as follows: NCI Yeast Anticancer Drug Screen. Data for the bub3 strain (AID 167). The settings on record: S. cerevisiae bub3 mutant strain, at 50.0 µM, active compounds read high. In short, it runs like this: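 Readout: yeast growth inhibition, expressed relative to vehicle-only wells. The test organism is a mutant strain from a panel with lesions in DNA repair or checkpoint genes.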

The nature of experiment [6]: NCI Yeast Anticancer Drug Screen. Data for the mlh1 rad18 strain (AID 175). The settings on record: S. cerevisiae mlh1 rad18 strain growth inhibition; at 50.0 µM; active compounds read high. In short, it runs like this: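 Yeast w/ defined DNA-repair lesions; compound exposure; growth vs vehicle controls → % inhibition.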

Several values for one entry are separate records, joined by “and”; a condition that tells them apart may be missing. Equal values may be shown once. Compounds without any hit were thinned out: in the full panel of roughly 79,000, 15% have a hit. A number with no mark means an inactive call. Activity calls are given as the source filed them. Cut-off read from the data, not from the text of the source: active = growth inhibition above about 70%; inactive = the rest.

`CC(NCCO)C(O)c1ccccc1` (stereo unspecified): the growth inhibition in experiment [1] was -23.9%; in experiment [2], -42.5%; in experiment [3], -2.25%; in experiment [4] it was 8.5%; in experiment [5], -21.2%; in experiment [6] it was -16.6%.
Consider `CCN1C[C@]2(C)CC[C@H](O)C34C1C(C[C@@H]32)[C@@]1(O)CC[C@H]2C[C@@H]4[C@@H]1[C@H]2O`, for which the growth inhibition is 19.4% in experiment [1]; 1.15% in experiment [2]; -1.45% in experiment [3]; 23.8% in experiment [4]; 6.7% in experiment [5]; 31.2% in experiment [6].
For `C1N2CN3CN1CN(C2)C3.[Cu+2]`, the growth inhibition was -15.4% in experiment [1]; -9.85% in experiment [2]; -14.7% in experiment [3]; -8.5% in experiment [4]; -15% in experiment [5]; -6.9% in experiment [6].
On to `O=CC(O)C(O)C1[O][Sb][O]C1CO` (stereo unspecified), for which the growth inhibition in experiment [1] is 0.75%; in experiment [2] it was -1.7%; in experiment [3], -4.45%; in experiment [4], -53.9%; in experiment [5], -5.85%; in experiment [6], -8.85%.
As to `Cc1ccc(S(=O)(=O)CC([Se]C#N)c2ccccc2)cc1` (stereo unspecified), the growth inhibition in experiment [1] was -21.1%; in experiment [2] it was 2.2%; in experiment [3], -15.1%; in experiment [4] it was -3.9%; in experiment [5] it was -6.1%; in experiment [6] it was 1.45%.
On to `OCCBr`, for which the growth inhibition in experiment [1] was -2.95%; in experiment [2] it was -7.7%; in experiment [3], -4.65%; in experiment [4], -1.05%; in experiment [5] it was -0.7%; in experiment [6] it was -17.9%.
As for `O=c1cccc2n1CC1CNC[C@H]2C1`, the growth inhibition in experiment [1] was 16.6%; in experiment [2], 9.5%; in experiment [3] it was 5.8%; in experiment [4] it was 7.75%; in experiment [5], 12.6%; in experiment [6], -4.85%.
`CCC(CO)N=Cc1ccccc1O.CCC(CO)N=Cc1ccccc1O.[Ni]` (stereo unspecified): the growth inhibition in experiment [1] is 40%; in experiment [2], 1.3%; in experiment [3], 31.9%; in experiment [4], -44.1%; in experiment [5], 8.7%; in experiment [6] it was 25.5%.
For `CCC(c1ccc(OC)cc1)C(N)c1ccc(OC)cc1` (stereo unspecified), the growth inhibition in experiment [1] is -14.3%; in experiment [2] it was 1.05%; in experiment [3] it was -11.9%; in experiment [4] it was -10.5%; in experiment [5], -4.35%; in experiment [6] it was -0.3%.
For `CC(=O)C1(c2ccccc2)CCNCC1`, the growth inhibition is -1% in experiment [1]; -13.1% in experiment [2]; 10.6% in experiment [3]; 11.9% in experiment [4]; -3.9% in experiment [5]; -3.35% in experiment [6].
Consider `Nc1n[nH]c(CCc2nc(N)n[nH]2)n1`, for which the growth inhibition in experiment [1] was 22.8%; in experiment [2], -12.2%; in experiment [3] it was -18.1%; in experiment [4], 7.65%; in experiment [5], 11.6%; in experiment [6], 4.9%.
`CN(C)C1COC2Cc3ccccc3C1O2` (stereo unspecified): the growth inhibition in experiment [1] was -25.6% and -13.6%; in experiment [2], -26.2% and -9.45%; in experiment [3] it was -3.65% and 1.7%; in experiment [4] it was -22.4% and 3.5%; in experiment [5], -0.15% and -8.75%; in experiment [6] it was -77.4% and -90.5%.
`CCOC(=O)/C(=C\c1cccc(F)c1)[Se]c1ccccc1`: the growth inhibition is 29.4% in experiment [1]; 7.15% in experiment [2]; 21.9% in experiment [3]; 8.3% in experiment [4]; 46.8% in experiment [5]; 36.6% in experiment [6].
As for `CN(C)c1cc(C(C)(C)C)nc(C(C)(C)C)c1`, the growth inhibition in experiment [1] was 7.65% and 3%; in experiment [2], -1.1% and -1.8%; in experiment [3], 8.6% and 5.1%; in experiment [4] it was 1.25% and -5.95%; in experiment [5], 0.3% and -4.75%; in experiment [6], 9.05% and 10.4%.
Regarding `C=C(C)CCP(=S)(OCC)OCC`, the growth inhibition in experiment [1] is -27.9%; in experiment [2], -18.3%; in experiment [3], -24.2%; in experiment [4], -22.7%; in experiment [5], 5.45%; in experiment [6], -3.45%.
Take `COC(C(=O)C(O)C(C)O)C1Cc2cc3cc(OC4CC(OC(C)=O)C(OC5CC(O)C(OC)C(C)O5)C(C)O4)cc(O)c3c(O)c2C(=O)C1OC1CC(OC2CC(OC3CC(C)(O)C(OC(=O)C(C)C)C(C)O3)C(O)C(C)O2)C(O)C(C)O1` (stereo unspecified): the growth inhibition in experiment [1] is 1.55% and 17.7%; in experiment [2], -5.45% and 28.8%; in experiment [3] it was -24.6% and 17.3%; in experiment [4], 52.5% and 58%; in experiment [5], -19.4% and 35.5%; in experiment [6] it was 1.2% and 17.1%.
On to `O=[N+]([O-])c1cccc(/C=C/c2ccc(S(=O)(=O)F)cc2)c1`, for which the growth inhibition was 97.5% (active) in experiment [1]; 93.8% (active) in experiment [2]; 96.8% (active) in experiment [3]; 93.8% (active) in experiment [4]; 97.2% (active) in experiment [5]; 97.3% (active) in experiment [6].
Consider `Cc1cccc(C=NCCOCCOCCN=Cc2cccc(C)c2O)c1O.[Ni]`, for which the growth inhibition was -8.3% in experiment [1]; 2.65% in experiment [2]; -13.6% in experiment [3]; 1.25% in experiment [4]; -19.6% in experiment [5]; -14.2% in experiment [6].
As to `CCC(C)Sc1ccccc1OC(=O)NC` (stereo unspecified), the growth inhibition in experiment [1] is -10.4%; in experiment [2], 7.05%; in experiment [3] it was 0.5%; in experiment [4], -16.6%; in experiment [5] it was 9.85%; in experiment [6], 24.1%.
With `COc1cc2c3cc1Oc1c(OC)c(OC)cc4c1C(Cc1ccc(cc1)Oc1cc(ccc1O)CC3N(C)CC2)N(C)CC4` (stereo unspecified), the growth inhibition in experiment [1] is -18.4% and 5.95%; in experiment [2] it was -30.8% and -27.1%; in experiment [3] it was -9.65% and -29.5%; in experiment [4], 12.7% and -14.9%; in experiment [5], -0.55% and -12.1%; in experiment [6] it was -10.6% and -41%.
In the case of `CC1CCC2C(C)C3C(CC4C5CC=C6CC(OC7OC(CO)C(O)C(OC8OC(CO)C(O)C(O)C8O)C7OC7OC(C)C(O)C(O)C7O)CCC6(C)C5CCC43C)N2C1` (stereo unspecified), the growth inhibition in experiment [1] is -3.25% and 9.1%; in experiment [2], 11.8% and -8.5%; in experiment [3] it was -5.75% and 10.2%; in experiment [4], -6.3% and -9.3%; in experiment [5], -1.65% and 1.95%; in experiment [6] it was 36.5% and 15.3%.

Values taken from PubChem BioAssay (NCI).
